In PubChem BioAssay AID1345083 (National Center for Advancing Translational Sciences (NCATS), 2018):
Out of some 94,000 compounds screened, about 6,200 (6.6%) were called active. Another 31% or so got no clear call; they are omitted. This is one part of a sample in which actives are shown more often than they occur. A number with no mark means an inactive call. The call rests on the fitted dose curve; in most records, active means well fitted inhibition curve with a large enough effect; inconclusive means small, poorly fitted or top-dose-only effect; inactive means flat fitted curve, though single readings scatter.

Test: Cytotoxic Profiling in HEK 293 Cell Line of Diverse Libraries Using Quantitative High-Throughput Screening; further: nearly all actives have a fitted effect of over 60% in size
Conditions: HEK 293 viability, ATP luminescence (CellTiter-Glo), 48-72 h; series mostly up to 115 µM; activity change, negative = cytotoxicity: at the top concentration
Source text: Cell-based phenotypic screening is a commonly used approach to discover biological pathways, novel drug targets, chemical probes and high-quality hit-to-lead molecules. Many hits identified from high-throughput screening campaign are ruled out through a series of follow-up potency, selectivity/specificity, and cytotoxicity assays. Prioritization of molecules with little or no cytotoxicity for a more in-depth downstream evaluation influence the future direction of projects, so cytotoxicity profiling of the screening libraries at early stage is essential for increasing the likelihood of candidate success. In this study, we analyzed results from a cell-based cytotoxicity screening campaign, comprising nearly 10,000 compounds in NCATS annotated libraries, and over 100,000 compounds in a diversity library, evaluated in four normal cell lines (HEK 293, NIH 3T3, CRL-7250 and HaCat) and a cancer cell line (KB 3-1, a HeLa subline) with overall screening outcomes, hit rates, pan-activity and selectivity. For the annotated library, we also examined the primary targets and mechanistic pathways regularly associated with cell death. To our knowledge, this is the first study to use high-throughput screening to profile large libraries for cytotoxicity assessment in both normal and cancer cell lines. In summary, the results generated here constitutes a valuable resource for the scientific community and provides insight on identifying cytotoxic compounds with particular mechanisms of action, and prioritizing compounds with suitable cytotoxicity profile for further evaluation.
HEK 293 cells were seeded into white 1536-well plates using a Multidrop Combi peristaltic dispenser (ThermoFisher, Waltham, MA) at a density of 250 cells/well in 5 uL of medium respectively. A pintool (Kalypsys) was used to transfer 23 nL of compound solution to the 1536-well assay plates. After 48 or 72 hr incubation at 37 degree Celsius, 5% CO2 and 95% humidity, 2.5 uL of CellTiter-Glo (Promega) was dispensed into each well using a dispenser (Aspect Automation, St. Paul, MN) with solenoid valves (Lee Valves, Westbrook CT). Plates were left at room temperature for 10 min before imaging the ATP-coupled luminescence using a ViewLux microplate imager (PerkinElmer, Waltham, MA).
On the % scale 0 is the no-effect control and ±100 the full control effect; potency means the concentration at half of the fitted maximal effect.

| SMILES | Potency | activity change, negative = cytotoxicity | outcome |
| --- | --- | --- | --- |
| CC(C)N1CCN(C(=O)Cc2cccn2-c2ccc(F)cc2)CC1 |  | -18.2% |  |
| O=C(Cc1ccccc1)N1[C@H]2CC[C@@H]1c1cnc(-c3ccc(F)cc3)nc1C2 | 28.2 µM (active) |  |  |
| COc1cc2c(cc1Oc1ccccc1)NC(=O)C21CCN(c2ccnc(C)n2)CC1 | 63.1 µM (active) |  |  |
| O=[S+]1([O-])NCC2(CCN(Cc3cccnc3)C2)Oc2ncccc21 (stereo unspecified) |  |  | inactive |
| Cc1ncc2c(n1)C[C@@H]1CC[C@H]2N1C(=O)c1ccccn1 |  | -3.35% |  |
| CC1=NOC2(CCN(Cc3cncs3)C2)C1 (stereo unspecified) |  |  | inactive [at 172 µM] |
| Cc1ccc2c(n1)N(C)[C@H](CO)CCN(C1CCCC1)C2 |  | -1.63% [at 230 µM] |  |
| O=[S+]1([O-])NC2(CCN(CC3CCOCC3)C2)COc2ccncc21 (stereo unspecified) |  |  | inactive |
| O=C(c1ccncc1)N1C[C@@H]2C[C@H](C1)c1ccc(C3CCCCC3)c(=O)n1C2 |  | -2.59% [at 172 µM] |  |
| COc1cc2c(cc1OC1CCCC1)NC(=O)C21CCN(c2nccs2)CC1 | 89.1 µM (active) |  |  |
| O=C(c1cocn1)N1C[C@H](c2cccc(F)c2F)[C@@H]2[C@H]1C1CCN2CC1 |  |  | inactive |
| Cc1cccc(CC(=O)N2[C@H]3CC[C@@H]2c2cnc(C)nc2C3)c1 |  |  | inactive |
| COc1cc2c(cc1Oc1cccc(N(C)C)c1)NC(=O)C21CCN(Cc2ccccn2)CC1 | 44.7 µM (active) |  |  |
| Cn1cnc(S(=O)(=O)N2[C@H]3CC[C@@H]2c2cnc(-c4ccc(F)cc4)nc2C3)c1 |  | -5.79% |  |
| CC(=O)N1CC2(CCN(Cc3cccnc3)C2)Cc2ccccc21 (stereo unspecified) |  | -16.8% |  |
| CCCS(=O)(=O)N1C[C@@H]2C[C@H](C1)c1ccc(-c3ccccc3C)c(=O)n1C2 |  |  | inactive [at 172 µM] |
| COc1cc2c(cc1OCc1ccncc1)NC(=O)C21CCN(c2ncc(F)cn2)CC1 | 50.1 µM (active) |  |  |
| COC(=O)c1ccc(NC(=O)N2[C@H]3CC[C@@H]2c2cnc(-c4ccc(F)cc4)nc2C3)cc1 | 44.7 µM (active) |  |  |
| CCS(=O)(=O)N1[C@H]2CC[C@@H]1c1cnc(C)nc1C2 |  |  | inactive |
| Cc1nc(C)c(C(=O)N2[C@H]3CC[C@@H]2c2cnc(-c4ccccc4)nc2C3)s1 | 39.8 µM (active) |  |  |
| O=C1NC2(Cc3ccccc31)CN(CC1CC1)C2 |  |  | inactive [at 230 µM] |
| O=C(Cc1cccc(F)c1)N1[C@H]2CC[C@@H]1c1cnc(-c3ccccc3)nc1C2 |  | -17.9% |  |
| O=C(c1ccc2c(c1)CCO2)N1C[C@@H](c2ccc(F)cc2)[C@@H]2[C@H]1C1CCN2CC1 |  |  | inactive |
| Cc1ccc([C@@H]2CN(C(=O)c3ccco3)[C@@H]3C4CCN(CC4)[C@@H]32)cc1 |  | -13.1% |  |
| O=C1CC2CCN(Cc3cccnc3)CC2CCN1 (stereo unspecified) |  |  | inactive [at 172 µM] |
| Cc1ncc2c(n1)C[C@@H]1CC[C@H]2N1S(=O)(=O)c1ccc(F)cc1 |  | -9.05% |  |
